Eight compounds from PubChem BioAssay (NCI) can be followed below.

SMILES strings stand for the structures. This is part of a sample that, as a whole, favours compounds with a hit. Of some 83,000 tested, about 20% had one in any assay.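 Percent growth is the endpoint: 0 to 100 indicates growth inhibition (40 means 60% inhibition), 0 means no net growth, and negative values indicate cell death.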 Unmarked numbers belong to inactive results. Calls of active or inactive are those of the source. The calls were made as follows: active = growth percent below 10; inactive = the rest.

What all share (experiment): NCI-60 one-dose screen, 48 h (100 = growth as untreated, 0 = no growth, -100 = all killed)
One assay has as its system EKVX NSCLC. To be noted: 10 µM unless noted.
The subject of another assay is SN12C renal. To be noted: 10 µM unless noted.
For the next assay, the system named is UO-31 renal. To be noted: 10 µM unless noted.
Another assay relates to TK-10 renal. To be noted: 10 µM unless noted.
A further assay relates to ACHN renal. The following applies: 10 µM unless noted.
In another assay the test system is CAKI-1 renal. To be noted: 10 µM.
The subject of the next assay is CCRF-CEM leukemia. The following applies: 10 µM unless noted.
Another assay relates to MOLT-4 leukemia. To be noted: 10 µM unless noted.
Another assay has as its system SR leukemia. To be noted: 10 µM unless noted.
The next assay has as its system RPMI-8226 leukemia. To be noted: 10 µM unless noted.
The subject of another assay is OVCAR-8 ovarian. The following applies: 10 µM unless noted.
For the next assay, the system named is OVCAR-5 ovarian. To be noted: 10 µM unless noted.
For the next assay, the system named is OVCAR-4 ovarian. To be noted: 10 µM unless noted.
Another assay has as its system SK-OV-3 ovarian. To be noted: 10 µM unless noted.
The next assay concerns IGROV1 ovarian. The following applies: 10 µM unless noted.
The test system of a further assay is HS 578T breast. The following applies: 10 µM unless noted.
For the next assay, the system named is NCI/ADR-RES ovarian. The following applies: 10 µM unless noted.
A further assay deals with A498 renal. The following applies: 10 µM unless noted.

As for `CN1CCN(c2nc(-c3csc(-c4ccncc4)n3)cc3ccccc23)CC1`, the growth in the assay on EKVX NSCLC is 73.5%; in the assay on SN12C renal it was 70.4%; in the assay with UO-31 renal, 71.4%; with TK-10 renal it was 75.9%; with ACHN renal it was 54.7%; in the assay on CAKI-1 renal, 58.7%. Moreover, the growth is 26.5% with CCRF-CEM leukemia; 40.6% in the assay on MOLT-4 leukemia; -18.2% (active) with SR leukemia; 47.1% in the assay with RPMI-8226 leukemia; 84% in the assay with OVCAR-8 ovarian; 76.1% in the assay with OVCAR-5 ovarian. Also, the growth with OVCAR-4 ovarian was 84.9%; in the assay on SK-OV-3 ovarian, 86.4%; in the assay with IGROV1 ovarian, 56.8%; in the assay with HS 578T breast, 66.1%; in the assay on NCI/ADR-RES ovarian, 68%.
Turning to `CCc1ccc(NC(=O)N[C@@H](Cc2cccc(C)c2)C(=O)N[C@@H]2C(=O)N3CCC[C@H]3C(=O)N3CCCC[C@H]3C(=O)N[C@@H](CO)C(=O)N3C[C@H](C)C[C@H]3C(=O)O[C@H]2C)c(F)c1`, the growth with EKVX NSCLC was 30%; in the assay on SN12C renal, 22.4%; with UO-31 renal it was 29.6%; with TK-10 renal, 52.9%; in the assay on ACHN renal, 32.2%; in the assay with CAKI-1 renal, 15.5%. The growth with CCRF-CEM leukemia is 37.2%; in the assay with MOLT-4 leukemia, 41.8%; in the assay on SR leukemia it was 34.9%; with RPMI-8226 leukemia, 18.6%; with OVCAR-8 ovarian, 21.5%; in the assay with OVCAR-5 ovarian it was 33.5%. Moreover, the growth with OVCAR-4 ovarian was 22.1%; in the assay with SK-OV-3 ovarian, 22.1%; with IGROV1 ovarian, 43.3%; in the assay on HS 578T breast it was 28.5%; in the assay with NCI/ADR-RES ovarian, 37.7%.
Take `COc1cc(OC)c(S(N)(=O)=O)cc1C(=O)/C=C/c1ccccc1`: the growth is 77.2% in the assay on EKVX NSCLC; 11.3% in the assay on SN12C renal; 33.8% with UO-31 renal; 19.9% with TK-10 renal; 27.7% in the assay with ACHN renal; 30.2% with CAKI-1 renal. The growth was 15.1% in the assay on CCRF-CEM leukemia; 29.2% in the assay with MOLT-4 leukemia; 8.18% (active) in the assay on SR leukemia; 18.5% in the assay with RPMI-8226 leukemia; 65.3% in the assay with OVCAR-8 ovarian; 27.1% in the assay on OVCAR-5 ovarian. The growth in the assay on OVCAR-4 ovarian is 77.7%; with SK-OV-3 ovarian it was 81.1%; in the assay on IGROV1 ovarian, 25.7%; in the assay with HS 578T breast, 26.5%; in the assay on NCI/ADR-RES ovarian, 48.3%.
Take `C=CCn1c(SCC(=O)Nc2cccc(C(=O)/C=C/c3ccc(OC)c(OC)c3)c2)nc2ccccc2c1=O`: the growth is 100% in the assay with EKVX NSCLC; 96.8% with SN12C renal; 74.6% with UO-31 renal; 116% in the assay with TK-10 renal; 92.2% with ACHN renal; 75.7% with CAKI-1 renal. For the same compound, the growth in the assay on A498 renal was 89.3%; in the assay with CCRF-CEM leukemia it was 78.5%; in the assay with RPMI-8226 leukemia it was 38.7%; in the assay on OVCAR-8 ovarian it was 89.5%; in the assay on OVCAR-5 ovarian, 96.1%; in the assay on OVCAR-4 ovarian it was 87.6%. Also, the growth was 108% in the assay with SK-OV-3 ovarian, 90.5% with IGROV1 ovarian, 88.9% in the assay with HS 578T breast and 91.8% in the assay with NCI/ADR-RES ovarian.
For `CN1C(=O)/C(=C/C=C/c2ccco2)SC1=S`, the growth is 87.2% with EKVX NSCLC; 84.6% with SN12C renal; 58.3% with UO-31 renal; 75.7% in the assay with ACHN renal; 95.2% in the assay on CAKI-1 renal; 60.8% in the assay with CCRF-CEM leukemia. The growth in the assay on MOLT-4 leukemia is 90.3%; in the assay on SR leukemia, 79.6%; with RPMI-8226 leukemia it was 64.4%; with OVCAR-8 ovarian, 71.1%; in the assay on OVCAR-5 ovarian, 87.5%; with OVCAR-4 ovarian it was 96.1%. The growth in the assay with SK-OV-3 ovarian was 98.9%; in the assay on IGROV1 ovarian, 54.3%; in the assay on HS 578T breast, 98.1%; in the assay on NCI/ADR-RES ovarian it was 75.6%.
On to `CN1CCN(c2nc(-c3cnc4ccccc4n3)cc3ccccc23)CC1`, for which the growth in the assay with EKVX NSCLC is 84.9%; with SN12C renal it was 72.6%; with UO-31 renal, 63.2%; in the assay on TK-10 renal it was 99.9%; in the assay on ACHN renal it was 84%; with CAKI-1 renal, 64.1%. For the same compound, the growth was 55.6% in the assay with CCRF-CEM leukemia; 54.9% with MOLT-4 leukemia; 1.45% (active) in the assay with SR leukemia; 56.7% in the assay on RPMI-8226 leukemia; 89.7% in the assay with OVCAR-8 ovarian; 91.1% in the assay on OVCAR-5 ovarian. Also, the growth is 100% with OVCAR-4 ovarian; 92.1% in the assay on SK-OV-3 ovarian; 73.7% with IGROV1 ovarian; 85.6% in the assay with HS 578T breast; 82.2% with NCI/ADR-RES ovarian.
For the compound `N#C/C(=C\c1ccc(N2CCCCC2)cc1)C(=O)Nc1sc2c(c1C#N)CCC2`, the growth with EKVX NSCLC is 98.4%; in the assay with SN12C renal, 88.9%; with UO-31 renal, 91.2%; with TK-10 renal it was 108%; in the assay with ACHN renal, 72.5%; in the assay on CAKI-1 renal, 84.8%. The growth in the assay with CCRF-CEM leukemia is -4.06% (active); in the assay with MOLT-4 leukemia it was 104%; in the assay on SR leukemia, 97.6%; with RPMI-8226 leukemia it was 69.3%; with OVCAR-8 ovarian, 99.8%; with OVCAR-5 ovarian, 93.7%. Moreover, the growth with OVCAR-4 ovarian is 84.5%; in the assay on SK-OV-3 ovarian, 96.6%; with IGROV1 ovarian, 102%; in the assay with HS 578T breast it was 99.3%; in the assay with NCI/ADR-RES ovarian, 95.7%.
As to `Cc1cn(-c2cc(NC(=O)c3cncc(C#Cc4cnc5ccc(OCCCS(C)(=O)=O)nn45)c3)cc(C(F)(F)F)c2)cn1`, the growth in the assay with EKVX NSCLC was 16%; with SN12C renal, 16.7%; in the assay with UO-31 renal, 38.3%; in the assay on TK-10 renal, 33.8%; with ACHN renal, 56.2%; in the assay with CAKI-1 renal it was 37.4%. For the same compound, the growth is 6.72% (active) with CCRF-CEM leukemia; 9.79% (active) in the assay with MOLT-4 leukemia; 2.78% (active) in the assay on SR leukemia; 39.5% in the assay on RPMI-8226 leukemia; 15.4% in the assay with OVCAR-8 ovarian; 22.6% with OVCAR-5 ovarian. Besides, the growth was 58.4% in the assay with OVCAR-4 ovarian, 104% with SK-OV-3 ovarian, 14.4% in the assay with IGROV1 ovarian and 89.6% in the assay with NCI/ADR-RES ovarian.
